# Article PMC7862700, “An all-to-all approach to the identification of sequence-specific readers for epigenetic DNA modifications on cytosine”
# Experiments:
# Experiment in all cases: DAPPL (digital affinity profiling via proximity ligation, sequencing); 10 mM Tris-HCl pH 7.5, 50 mM NaCl, 1 mM DTT, 4% glycerol, room temperature, 30 min; GST-TFs on glutathione beads, 16-mer random dsDNA library, 0.1% formaldehyde crosslink after washing; high values mean tight binding
# [1] = molecular target: T1, FLI1 (Homo sapiens, UniProt Q01543 1-452); details: protein: recombinant; tags: N-terminal GST; dsDNA, one strand shown
# T1 sequence: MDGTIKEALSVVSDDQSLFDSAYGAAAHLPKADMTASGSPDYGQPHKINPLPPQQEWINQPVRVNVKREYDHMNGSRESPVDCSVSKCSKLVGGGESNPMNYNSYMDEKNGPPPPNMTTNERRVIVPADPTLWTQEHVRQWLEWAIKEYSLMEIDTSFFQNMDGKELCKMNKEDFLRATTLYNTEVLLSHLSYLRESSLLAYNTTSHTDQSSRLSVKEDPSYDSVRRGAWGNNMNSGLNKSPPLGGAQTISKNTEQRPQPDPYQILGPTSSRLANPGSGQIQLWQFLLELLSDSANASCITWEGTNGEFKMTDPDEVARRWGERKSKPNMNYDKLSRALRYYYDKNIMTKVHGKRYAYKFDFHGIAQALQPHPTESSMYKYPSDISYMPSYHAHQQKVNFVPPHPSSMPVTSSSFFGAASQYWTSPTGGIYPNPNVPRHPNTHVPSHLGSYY
# Summary of the method: (§1)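 GST fusions of human transcription factors were expressed in yeast and captured with glutathione beads. Once given DNA barcodes and pooled alongside a tag-only sample, they were incubated for 30 min at room temperature with 200 nmole of a random double-stranded 16-mer DNA library in Tris/NaCl/DTT/glycerol buffer, then washed, crosslinked (0.1% formaldehyde), proximity-ligated, PCR-amplified and sequenced on an Illumina NextSeq500. The binding signal of each hexamer is its read frequency for a factor divided by its frequency for the tag-only sample.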
# [2] = molecular target: T2, ELK1 (Homo sapiens, UniProt P19419 1-428); details: protein: recombinant; tags: N-terminal GST; dsDNA, one strand shown
# T2 sequence: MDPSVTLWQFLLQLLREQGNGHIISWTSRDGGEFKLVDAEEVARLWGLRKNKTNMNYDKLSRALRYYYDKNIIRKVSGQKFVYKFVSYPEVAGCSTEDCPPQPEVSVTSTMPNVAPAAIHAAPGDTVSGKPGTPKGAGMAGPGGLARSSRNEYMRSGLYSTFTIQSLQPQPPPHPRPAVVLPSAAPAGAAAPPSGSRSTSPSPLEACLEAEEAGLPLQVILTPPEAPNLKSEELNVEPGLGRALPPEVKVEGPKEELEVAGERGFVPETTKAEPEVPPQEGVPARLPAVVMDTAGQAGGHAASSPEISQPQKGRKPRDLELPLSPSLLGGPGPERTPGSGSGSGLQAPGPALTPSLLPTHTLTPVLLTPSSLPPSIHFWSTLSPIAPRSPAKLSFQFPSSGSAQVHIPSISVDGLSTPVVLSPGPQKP
# Summary of the method: as §1
# [3] = molecular target: T3, GABPA (Homo sapiens, UniProt Q06546 1-454); details: protein: recombinant; tags: N-terminal GST; dsDNA, one strand shown
# T3 sequence: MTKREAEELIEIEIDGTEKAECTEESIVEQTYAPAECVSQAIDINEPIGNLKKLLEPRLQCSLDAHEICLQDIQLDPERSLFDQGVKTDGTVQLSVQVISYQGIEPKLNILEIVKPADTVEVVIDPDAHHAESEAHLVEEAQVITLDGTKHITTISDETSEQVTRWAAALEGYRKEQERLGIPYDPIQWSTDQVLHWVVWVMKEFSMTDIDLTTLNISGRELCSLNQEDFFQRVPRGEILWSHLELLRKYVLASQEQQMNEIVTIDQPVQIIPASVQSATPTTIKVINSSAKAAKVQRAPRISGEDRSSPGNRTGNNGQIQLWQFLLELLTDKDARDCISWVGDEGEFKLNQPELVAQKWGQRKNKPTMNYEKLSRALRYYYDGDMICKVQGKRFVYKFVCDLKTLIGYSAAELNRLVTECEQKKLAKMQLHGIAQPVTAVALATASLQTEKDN
# Summary of the method: as §1
# [4] = molecular target: T4, ERG (Homo sapiens, UniProt P11308 1-479); details: protein: recombinant; tags: N-terminal GST; dsDNA, one strand shown
# T4 sequence: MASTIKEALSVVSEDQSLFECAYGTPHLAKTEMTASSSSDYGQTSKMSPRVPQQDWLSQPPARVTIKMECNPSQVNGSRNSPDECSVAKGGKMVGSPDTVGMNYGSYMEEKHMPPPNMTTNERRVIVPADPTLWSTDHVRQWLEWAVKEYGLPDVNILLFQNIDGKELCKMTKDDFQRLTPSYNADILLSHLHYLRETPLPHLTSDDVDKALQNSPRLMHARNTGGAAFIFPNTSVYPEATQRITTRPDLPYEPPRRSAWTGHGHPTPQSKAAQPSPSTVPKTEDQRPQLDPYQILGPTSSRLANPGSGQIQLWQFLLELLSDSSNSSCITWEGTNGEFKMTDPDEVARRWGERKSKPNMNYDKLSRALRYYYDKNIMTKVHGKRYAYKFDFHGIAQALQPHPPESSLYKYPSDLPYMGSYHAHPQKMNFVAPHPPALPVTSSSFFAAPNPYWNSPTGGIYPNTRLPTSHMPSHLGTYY
# Summary of the method: as §1
# [5] = molecular target: ELF1 (Homo sapiens, UniProt P32519 1-619); details: protein: recombinant; tags: N-terminal GST; dsDNA, one strand shown
# Summary of the method: as §1
# [6] = molecular target: T5, EHF (Homo sapiens, UniProt Q9NZC4 1-300); details: protein: recombinant; tags: N-terminal GST; dsDNA, one strand shown
# T5 sequence: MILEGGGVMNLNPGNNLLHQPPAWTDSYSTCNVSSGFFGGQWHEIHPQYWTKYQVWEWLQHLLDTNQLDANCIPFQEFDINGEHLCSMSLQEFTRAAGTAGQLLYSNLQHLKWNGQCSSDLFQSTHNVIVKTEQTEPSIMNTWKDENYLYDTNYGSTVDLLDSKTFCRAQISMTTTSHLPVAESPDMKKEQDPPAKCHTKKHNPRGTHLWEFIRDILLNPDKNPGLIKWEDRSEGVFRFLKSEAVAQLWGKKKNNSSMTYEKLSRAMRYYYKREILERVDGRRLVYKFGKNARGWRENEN
# Summary of the method: as §1
# [7] = molecular target: SPI1 (Homo sapiens, UniProt P17947 1-270); details: protein: recombinant; tags: N-terminal GST; dsDNA, one strand shown
# Summary of the method: as §1
# [8] = molecular target: SPIB (Homo sapiens, UniProt Q01892 1-262); details: protein: recombinant; tags: N-terminal GST; dsDNA, one strand shown
# Summary of the method: as §1
# [9] = molecular target: T6, ELK3 (Homo sapiens, UniProt P41970 1-407); details: protein: recombinant; tags: N-terminal GST; dsDNA, one strand shown
# T6 sequence: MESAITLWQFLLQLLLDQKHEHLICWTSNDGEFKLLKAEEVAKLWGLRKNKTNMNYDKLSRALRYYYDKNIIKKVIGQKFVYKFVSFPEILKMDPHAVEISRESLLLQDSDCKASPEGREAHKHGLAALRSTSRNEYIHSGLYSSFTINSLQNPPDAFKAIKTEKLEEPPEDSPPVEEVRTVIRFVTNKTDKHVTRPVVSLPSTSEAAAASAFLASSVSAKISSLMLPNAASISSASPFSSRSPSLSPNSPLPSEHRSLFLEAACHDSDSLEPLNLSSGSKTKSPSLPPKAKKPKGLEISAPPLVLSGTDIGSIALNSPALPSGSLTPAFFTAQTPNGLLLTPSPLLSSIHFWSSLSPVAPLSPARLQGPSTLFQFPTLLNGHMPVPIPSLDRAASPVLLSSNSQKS
# Summary of the method: as §1
# [10] = molecular target: T7, FEV (Homo sapiens, UniProt Q99581 1-238); details: protein: recombinant; tags: N-terminal GST; dsDNA, one strand shown
# T7 sequence: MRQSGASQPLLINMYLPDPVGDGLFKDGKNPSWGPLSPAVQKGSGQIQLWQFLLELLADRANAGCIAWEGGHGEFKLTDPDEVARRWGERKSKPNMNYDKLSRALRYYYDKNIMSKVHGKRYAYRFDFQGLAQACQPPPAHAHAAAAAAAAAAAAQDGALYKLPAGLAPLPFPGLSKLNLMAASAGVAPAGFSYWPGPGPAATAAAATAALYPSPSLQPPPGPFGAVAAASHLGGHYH
# Summary of the method: as §1
# [11] = molecular target: ETV5 (Homo sapiens, UniProt P41161 1-510); details: protein: recombinant; tags: N-terminal GST; dsDNA, one strand shown
# Summary of the method: as §1
# [12] = molecular target: HSF1 (Homo sapiens, UniProt Q00613 1-529); details: protein: recombinant; tags: N-terminal GST; chain copies: 3; dsDNA, one strand shown
# Summary of the method: as §1
# [13] = molecular target: T8, SPIC (Homo sapiens, UniProt Q8N5J4 1-248); details: protein: recombinant; tags: N-terminal GST; dsDNA, one strand shown
# T8 sequence: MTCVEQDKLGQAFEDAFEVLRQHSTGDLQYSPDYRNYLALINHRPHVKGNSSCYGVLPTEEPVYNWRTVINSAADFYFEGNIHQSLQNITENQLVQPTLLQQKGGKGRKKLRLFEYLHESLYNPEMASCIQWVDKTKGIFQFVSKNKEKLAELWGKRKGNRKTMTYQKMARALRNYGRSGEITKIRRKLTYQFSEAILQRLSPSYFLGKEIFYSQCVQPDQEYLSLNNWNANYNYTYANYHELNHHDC
# Summary of the method: as §1
# [14] = molecular target: ELF4 (Homo sapiens, UniProt Q99607 1-663); details: protein: recombinant; tags: N-terminal GST; dsDNA, one strand shown
# Summary of the method: as §1
# [15] = molecular target: T9, ELK4 (Homo sapiens, UniProt P28324-2 1-405); details: protein: recombinant; tags: N-terminal GST; dsDNA, one strand shown
# T9 sequence: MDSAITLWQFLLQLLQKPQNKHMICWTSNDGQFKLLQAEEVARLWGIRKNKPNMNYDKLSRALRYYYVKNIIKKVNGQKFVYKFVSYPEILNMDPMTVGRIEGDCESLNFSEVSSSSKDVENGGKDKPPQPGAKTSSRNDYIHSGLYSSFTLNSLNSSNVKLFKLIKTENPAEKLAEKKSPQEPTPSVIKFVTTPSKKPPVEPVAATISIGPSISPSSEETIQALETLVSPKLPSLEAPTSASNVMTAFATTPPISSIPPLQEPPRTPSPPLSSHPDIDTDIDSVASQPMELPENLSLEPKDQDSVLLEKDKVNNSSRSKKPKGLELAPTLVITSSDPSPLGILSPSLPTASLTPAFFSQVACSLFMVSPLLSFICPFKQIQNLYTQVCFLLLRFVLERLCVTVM
# Summary of the method: as §1
# [16] = molecular target: T10, ETV2 (Homo sapiens, UniProt O00321 1-342); details: protein: recombinant; tags: N-terminal GST; dsDNA, one strand shown
# T10 sequence: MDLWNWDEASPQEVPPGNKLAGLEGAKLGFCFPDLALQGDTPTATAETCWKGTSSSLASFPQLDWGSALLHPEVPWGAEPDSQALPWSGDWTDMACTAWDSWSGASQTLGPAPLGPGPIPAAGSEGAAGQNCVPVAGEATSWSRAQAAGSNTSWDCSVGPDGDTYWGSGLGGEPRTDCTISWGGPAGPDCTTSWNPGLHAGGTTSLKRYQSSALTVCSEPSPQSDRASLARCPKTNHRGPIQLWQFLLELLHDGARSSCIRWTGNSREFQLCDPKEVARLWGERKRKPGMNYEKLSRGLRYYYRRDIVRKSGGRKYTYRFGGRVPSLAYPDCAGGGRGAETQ
# Summary of the method: as §1
# [17] = molecular target: T11, ELF3 (Homo sapiens, UniProt P78545 1-371); details: protein: recombinant; tags: N-terminal GST; dsDNA, one strand shown
# T11 sequence: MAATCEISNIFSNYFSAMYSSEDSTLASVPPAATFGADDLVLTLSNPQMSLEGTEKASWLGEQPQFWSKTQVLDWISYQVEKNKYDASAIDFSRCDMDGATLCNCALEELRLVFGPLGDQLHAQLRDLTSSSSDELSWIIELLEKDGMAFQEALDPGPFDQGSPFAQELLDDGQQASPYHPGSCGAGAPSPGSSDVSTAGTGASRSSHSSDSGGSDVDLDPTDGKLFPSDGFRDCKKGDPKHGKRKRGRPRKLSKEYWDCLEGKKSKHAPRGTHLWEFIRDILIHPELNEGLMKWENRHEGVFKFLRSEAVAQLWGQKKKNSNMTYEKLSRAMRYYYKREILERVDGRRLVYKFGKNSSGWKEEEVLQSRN
# Summary of the method: as §1
# [18] = molecular target: CRX (Homo sapiens, UniProt O43186 1-299); details: protein: recombinant; tags: N-terminal GST; dsDNA, one strand shown
# Summary of the method: as §1
# [19] = molecular target: ETV1 (Homo sapiens, UniProt P50549 1-477); details: protein: recombinant; tags: N-terminal GST; dsDNA, one strand shown
# Summary of the method: as §1
# Sequence of ETV5 (P41161 whole entry): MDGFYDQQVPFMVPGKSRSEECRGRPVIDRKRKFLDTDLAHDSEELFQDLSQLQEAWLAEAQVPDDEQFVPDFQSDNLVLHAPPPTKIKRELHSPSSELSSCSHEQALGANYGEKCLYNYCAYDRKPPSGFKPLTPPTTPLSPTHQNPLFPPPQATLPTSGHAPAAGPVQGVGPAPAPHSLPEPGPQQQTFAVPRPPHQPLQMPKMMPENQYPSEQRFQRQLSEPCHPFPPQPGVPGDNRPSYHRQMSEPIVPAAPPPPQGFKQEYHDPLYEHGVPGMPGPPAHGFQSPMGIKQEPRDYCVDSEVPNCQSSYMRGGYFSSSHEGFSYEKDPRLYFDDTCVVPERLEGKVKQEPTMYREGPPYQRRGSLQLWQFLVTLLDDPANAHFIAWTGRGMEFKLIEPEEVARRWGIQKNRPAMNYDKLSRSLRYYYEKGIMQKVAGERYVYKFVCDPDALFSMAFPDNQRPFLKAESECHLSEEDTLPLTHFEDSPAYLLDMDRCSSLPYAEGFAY
# Sequence of ELF4 (Q99607 whole entry): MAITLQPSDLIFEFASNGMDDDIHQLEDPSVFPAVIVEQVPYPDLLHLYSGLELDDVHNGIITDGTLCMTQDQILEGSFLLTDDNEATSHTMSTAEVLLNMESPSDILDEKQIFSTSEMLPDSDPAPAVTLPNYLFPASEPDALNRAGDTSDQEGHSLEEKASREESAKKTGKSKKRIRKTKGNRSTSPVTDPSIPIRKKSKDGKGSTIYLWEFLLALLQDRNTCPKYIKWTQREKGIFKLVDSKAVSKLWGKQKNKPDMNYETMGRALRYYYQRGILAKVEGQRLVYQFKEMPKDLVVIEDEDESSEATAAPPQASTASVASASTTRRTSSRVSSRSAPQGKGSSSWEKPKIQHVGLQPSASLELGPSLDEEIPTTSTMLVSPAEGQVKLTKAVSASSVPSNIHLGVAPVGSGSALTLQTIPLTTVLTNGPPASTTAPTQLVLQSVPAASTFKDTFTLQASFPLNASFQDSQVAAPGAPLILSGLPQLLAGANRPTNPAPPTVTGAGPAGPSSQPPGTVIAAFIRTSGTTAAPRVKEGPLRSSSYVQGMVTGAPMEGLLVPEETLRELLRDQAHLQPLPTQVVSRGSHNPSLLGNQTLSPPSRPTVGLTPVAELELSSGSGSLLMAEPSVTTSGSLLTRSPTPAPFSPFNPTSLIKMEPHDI
# Sequence of CRX (O43186 whole entry): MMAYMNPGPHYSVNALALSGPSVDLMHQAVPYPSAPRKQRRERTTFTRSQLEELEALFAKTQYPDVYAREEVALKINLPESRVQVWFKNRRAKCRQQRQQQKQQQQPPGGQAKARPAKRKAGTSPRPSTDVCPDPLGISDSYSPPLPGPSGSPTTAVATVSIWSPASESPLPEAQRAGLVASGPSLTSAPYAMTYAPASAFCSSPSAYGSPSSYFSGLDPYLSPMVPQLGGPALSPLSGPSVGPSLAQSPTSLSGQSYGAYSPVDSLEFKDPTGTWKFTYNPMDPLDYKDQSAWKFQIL
# Sequence of ELF1 (P32519 whole entry): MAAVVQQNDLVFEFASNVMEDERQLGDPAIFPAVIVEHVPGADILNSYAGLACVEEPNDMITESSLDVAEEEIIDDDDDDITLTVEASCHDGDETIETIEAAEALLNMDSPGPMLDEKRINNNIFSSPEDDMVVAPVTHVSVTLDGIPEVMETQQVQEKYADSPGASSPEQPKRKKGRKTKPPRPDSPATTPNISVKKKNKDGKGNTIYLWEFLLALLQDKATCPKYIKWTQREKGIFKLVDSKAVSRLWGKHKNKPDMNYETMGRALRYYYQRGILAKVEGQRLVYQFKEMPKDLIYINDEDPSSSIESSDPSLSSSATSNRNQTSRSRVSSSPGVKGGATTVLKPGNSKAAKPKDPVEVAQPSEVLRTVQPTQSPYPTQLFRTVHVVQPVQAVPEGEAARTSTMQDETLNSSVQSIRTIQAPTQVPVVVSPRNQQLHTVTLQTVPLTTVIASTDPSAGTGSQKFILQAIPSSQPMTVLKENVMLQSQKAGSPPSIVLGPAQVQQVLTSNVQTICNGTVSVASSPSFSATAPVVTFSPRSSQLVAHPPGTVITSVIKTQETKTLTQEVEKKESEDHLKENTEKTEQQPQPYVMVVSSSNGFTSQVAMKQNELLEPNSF
# Sequence of ETV1 (P50549 whole entry): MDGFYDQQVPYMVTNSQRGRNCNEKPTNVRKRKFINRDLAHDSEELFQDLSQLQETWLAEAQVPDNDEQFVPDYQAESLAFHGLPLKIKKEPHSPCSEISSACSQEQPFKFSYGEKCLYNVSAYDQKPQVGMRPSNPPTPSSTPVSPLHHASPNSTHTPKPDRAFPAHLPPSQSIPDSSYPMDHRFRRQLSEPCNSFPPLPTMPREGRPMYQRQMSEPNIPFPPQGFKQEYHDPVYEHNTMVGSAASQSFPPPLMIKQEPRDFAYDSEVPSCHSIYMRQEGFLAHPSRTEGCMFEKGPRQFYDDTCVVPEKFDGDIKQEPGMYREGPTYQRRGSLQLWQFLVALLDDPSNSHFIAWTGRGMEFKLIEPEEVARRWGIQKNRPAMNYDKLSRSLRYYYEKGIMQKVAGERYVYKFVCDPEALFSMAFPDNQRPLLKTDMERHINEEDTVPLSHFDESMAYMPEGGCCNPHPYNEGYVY
# Sequence of SPIB (Q01892 whole entry): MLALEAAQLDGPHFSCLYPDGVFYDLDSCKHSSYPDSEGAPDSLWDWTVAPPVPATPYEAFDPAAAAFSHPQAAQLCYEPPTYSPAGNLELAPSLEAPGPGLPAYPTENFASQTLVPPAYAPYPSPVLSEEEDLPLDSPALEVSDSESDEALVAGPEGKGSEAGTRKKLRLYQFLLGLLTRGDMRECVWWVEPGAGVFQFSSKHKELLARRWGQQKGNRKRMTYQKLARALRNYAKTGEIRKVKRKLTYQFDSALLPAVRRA
# Sequence of HSF1 (Q00613 whole entry): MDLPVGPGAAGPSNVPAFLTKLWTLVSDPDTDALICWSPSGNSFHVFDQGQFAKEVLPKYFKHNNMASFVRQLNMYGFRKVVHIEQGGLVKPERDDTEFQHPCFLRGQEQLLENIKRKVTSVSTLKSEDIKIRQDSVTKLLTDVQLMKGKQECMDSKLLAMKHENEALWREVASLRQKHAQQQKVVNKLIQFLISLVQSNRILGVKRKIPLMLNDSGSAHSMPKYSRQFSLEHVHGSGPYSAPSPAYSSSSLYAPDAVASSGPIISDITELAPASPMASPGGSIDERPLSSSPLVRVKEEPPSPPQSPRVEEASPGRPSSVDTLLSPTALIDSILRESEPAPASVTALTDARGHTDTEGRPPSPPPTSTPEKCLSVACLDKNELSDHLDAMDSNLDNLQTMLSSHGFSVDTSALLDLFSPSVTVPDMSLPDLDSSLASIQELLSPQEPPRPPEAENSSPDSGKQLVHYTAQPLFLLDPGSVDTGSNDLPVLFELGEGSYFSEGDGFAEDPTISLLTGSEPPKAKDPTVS
sequence,measurement,setting,value
AATTCC,binding signal,[1],"1.95 fold enrichment (6-mer frequency, TF over GST control)"
same,binding signal,[2],"1.93 fold enrichment (6-mer frequency, TF over GST control)"
same,binding signal,[3],"1.81 fold enrichment (6-mer frequency, TF over GST control)"
same,binding signal,[4],"1.96 fold enrichment (6-mer frequency, TF over GST control)"
same,binding signal,[5],"1.86 fold enrichment (6-mer frequency, TF over GST control)"
same,binding signal,[6],"2.05 fold enrichment (6-mer frequency, TF over GST control)"
same,binding signal,[7],"1.89 fold enrichment (6-mer frequency, TF over GST control)"
same,binding signal,[8],"2.02 fold enrichment (6-mer frequency, TF over GST control)"
same,binding signal,[9],"1.94 fold enrichment (6-mer frequency, TF over GST control)"
same,binding signal,[10],"2.05 fold enrichment (6-mer frequency, TF over GST control)"
same,binding signal,[11],"2.1 fold enrichment (6-mer frequency, TF over GST control)"
same,binding signal,[12],"2.07 fold enrichment (6-mer frequency, TF over GST control)"
same,binding signal,[13],"1.93 fold enrichment (6-mer frequency, TF over GST control)"
same,binding signal,[14],"1.92 fold enrichment (6-mer frequency, TF over GST control)"
same,binding signal,[15],"1.55 fold enrichment (6-mer frequency, TF over GST control)"
same,binding signal,[16],"2.11 fold enrichment (6-mer frequency, TF over GST control)"
same,binding signal,[17],"1.7 fold enrichment (6-mer frequency, TF over GST control)"
same,binding signal,[18],"2.04 fold enrichment (6-mer frequency, TF over GST control)"
same,binding signal,[19],"1.95 fold enrichment (6-mer frequency, TF over GST control)"
